Laboratory results reported in PubChem BioAssay (NCI).
The panel holds about 79,000 compounds, 15% with a hit somewhere; the sample as a whole holds those more often. Values without a mark were called inactive. Activity calls are given as the source filed them. Cut-off read from the data, not from the text of the source: active = growth inhibition above about 70%; inactive = the rest.

Experiments:
[1] = NCI Yeast Anticancer Drug Screen. Data for the rad50 strain (AID 155);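 note: 0% = growth of vehicle-only cultures of the same strain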; conditions: S. cerevisiae rad50 strain growth inhibition, stronger effect = higher value
In short: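 Vehicle-treated cultures provide the reference for the growth inhibition reported for compound-exposed, repair-deficient yeast.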

[2] = NCI Yeast Anticancer Drug Screen. Data for the mec2-1 strain (AID 157); conditions: S. cerevisiae mec2-1 strain, stronger effect = higher value
In short: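 Cells of the genetically defined mec2-1 yeast strain are incubated with test compound. Inhibition of growth is calculated against vehicle-treated controls.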

[3] = NCI Yeast Anticancer Drug Screen. Data for the sgs1 mgt1 strain (AID 161);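 note: 0% = growth of cultures given vehicle only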; conditions: S. cerevisiae sgs1 mgt1 strain, stronger effect = higher value
In short: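 Inhibition of yeast growth, normalised to vehicle-treated controls, is reported for a strain bearing genetic alterations in DNA damage repair.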

[4] = NCI Yeast Anticancer Drug Screen. Data for the cln2 rad14 strain (AID 165);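 note: 0% = growth equal to vehicle treated cultures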; conditions: S. cerevisiae cln2 rad14 strain, stronger effect = higher value
In short: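 The screen exposed genetically defined yeast (cln2 rad14) to test compounds and scored growth inhibition relative to vehicle-treated controls.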

[5] = NCI Yeast Anticancer Drug Screen. Data for the bub3 strain (AID 167); conditions: S. cerevisiae bub3 mutant strain, stronger effect = higher value
In short: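 Mutant yeast screening strain plus compound; vehicle-treated cultures serve as the 0% inhibition reference.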

[6] = NCI Yeast Anticancer Drug Screen. Data for the mlh1 rad18 strain (AID 175); conditions: S. cerevisiae mlh1 rad18 strain growth inhibition, stronger effect = higher value
In short: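 Compound-treated yeast growth, normalised to vehicle controls. Strain bears defined DNA repair mutations.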

[7] = at 5.0 µM (retest, dose inferred, filed as 0.5)
[8] = at 50.0 µM (retest, dose inferred, filed as 5.0)

| Structure (SMILES) | growth inhibition [1, 7] | growth inhibition [1, 8] | growth inhibition ([1]; at 50.0 µM) | growth inhibition [2, 7] | growth inhibition [2, 8] | growth inhibition ([2]; at 50.0 µM) | growth inhibition [3, 7] | growth inhibition [3, 8] | growth inhibition ([3]; at 50.0 µM) | growth inhibition [4, 7] | growth inhibition [4, 8] | growth inhibition ([4]; at 50.0 µM) | growth inhibition [5, 7] | growth inhibition [5, 8] | growth inhibition ([5]; at 50.0 µM) | growth inhibition [6, 7] | growth inhibition [6, 8] | growth inhibition ([6]; at 50.0 µM) |
| --- | --- | --- | --- | --- | --- | --- | --- | --- | --- | --- | --- | --- | --- | --- | --- | --- | --- | --- |
| [Au+].c1c[n-]cn1.c1ccc([PH+](c2ccccc2)c2ccccc2)cc1 | 99% (active) | 98% (active) | 97.9% (active) | 99% (active) | 98% (active) | 98% (active) | 99% (active) | 98% (active) | 96.2% (active) | 98% (active) | 97% (active) | 93.6% (active) | 98% (active) | 98% (active) | 97.2% (active) | 99% (active) | 98% (active) | 97.7% (active) |
| Cc1cc(N(CCCl)CCCl)ccc1CN1CCCN(Cc2ccc(N(CCCl)CCCl)cc2C)C1c1ccc(N(CCCl)CCCl)cc1C | 4% | 98% (active) | 98% (active) | -2% | 99% (active) | 98% (active) | 2% | 99% (active) | 98.8% (active) | 1% | 98% (active) | 87% (active) | 7% | 99% (active) | 97.7% (active) | 21% | 98% (active) | 98.6% (active) |
| O=C(CCl)OCC(Cl)Cl | 3% | 2% | 1.25% | 4% | 2% | -2.5% | 1% | 6% | 10.4% | 2% | -4% | 19.6% | -2% | -3% | 6.65% | 9% | 3% | 20.6% |
| O=CNc1ccccc1.[Hg] | 98% (active) | 98% (active) | 99.7% (active) | 99% (active) | 99% (active) | 99.6% (active) | 99% (active) | 98% (active) | 99.4% (active) | 99% (active) | 98% (active) | 99.3% (active) | 99% (active) | 98% (active) | 99.5% (active) | 98% (active) | 98% (active) | 99.4% (active) |
